In PubChem BioAssay (NCATS):
Calls of active or inactive are those of the source. A call without a number means that no potency is given here. The call rests on the fitted dose curve; in most records, active means well fitted inhibition curve with a large enough effect; inconclusive means small, poorly fitted or top-dose-only effect; inactive means flat fitted curve, though single readings scatter.

Target: Luciferin 4-monooxygenase (Photinus pyralis) (UniProt P08659)
Assay: Primary firefly luciferase (FLuc) qHTS assay for identification of artifact compounds. (AID 1845220); further: nearly all actives have a fitted effect of over 60% in size
Conditions: purified firefly luciferase, luminescence, 5 min; series mostly up to 54.1 µM
In short: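 Enzymatic FLuc inhibition assay: compounds pre-exposed to luciferin/ATP (10 uM each) for 15 min, then purified P. pyralis enzyme at 10 nM added. Read-out: luminescence at 5 min.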

Row | Compound | Potency | outcome | activity change, negative = inhibition
1 | O=C(/C=C/c1ccc(O)cc1)OCC1OC(O)C(OC2OC(CO)C(O)C(O)C2O)C(O)C1O (centres undefined) | inactive | – | –
2 | Cc1onc(-c2c(Cl)cccc2Cl)c1CC(=O)NCc1ccc(OCC(F)(F)F)nc1 | inactive | – | –
3 | CC1(C)CC[C@]2(C(=O)O[C@@H]3O[C@H](CO)[C@@H](O)[C@H](O)[C@H]3O)CC[C@]3(C)C(=CCC4[C@@]5(C)C[C@H](O)[C@H](O[C@@H]6O[C@H](C(=O)O)[C@@H](O)[C@H](O)[C@H]6O)[C@@](C)(CO)C5CC[C@]43C)C2C1 (some centres undefined) | – | inactive [at 11.6 µM] | –
4 | CC(=O)O[C@@H]1[C@H](O[C@@H]2O[C@H](CO)[C@@H](O)[C@H](O)[C@H]2O)[C@@H](O[C@@H]2O[C@@H](C)[C@H](O)[C@@H](O[C@@H]3O[C@H](CO)[C@@H](O)[C@H](O)[C@H]3O)[C@H]2O)[C@H](OC(=O)[C@]23CCC(C)(C)C[C@H]2C2=CCC4[C@@]5(C)C[C@H](O)[C@H](O[C@@H]6O[C@H](C(=O)O)[C@@H](O)[C@H](O)[C@H]6O)[C@@](C)(C(=O)O)C5CC[C@@]4(C)[C@]2(C)CC3)O[C@@H]1C (some centres undefined) | – | inactive [at 11.6 µM] | –
5 | COc1ccc(CCC(=O)c2c(O)cc(O[C@@H]3O[C@H](CO)[C@@H](O)[C@H](O)[C@H]3O[C@@H]3O[C@@H](C)[C@H](O)[C@@H](O)[C@H]3O)cc2O)cc1O | inactive | – | –
6 | O=C(/C=C/c1ccc(O)c(O)c1)O[C@H]1[C@H](OC2CCCCC2O)O[C@H](CO)[C@@H](O)[C@@H]1O (some centres undefined) | inactive | – | –
7 | CC(C)=CCC[C@](C)(O[C@@H]1O[C@H](CO)[C@@H](O)[C@H](O)[C@H]1O)[C@H]1CC[C@]2(C)[C@@H]1[C@H](O)CC1[C@@]3(C)CC[C@H](O)C(C)(C)C3[C@@H](O[C@@H]3O[C@H](CO)[C@@H](O)[C@H](O)[C@H]3O[C@@H]3O[C@@H](C)[C@H](O)[C@@H](O)[C@H]3O)C[C@]12C (some centres undefined) | – | – | -2.06% [at 11.6 µM] (inactive)
8 | C/C(=C\CC[C@H](CO)[C@@H]1CC[C@]2(C)C3=C(CC[C@@]12C)[C@@]1(C)CCC(=O)C(C)(C)C1CC3)C(=O)O (some centres undefined) | inactive | – | –
9 | C/C=C(\C)C(=O)OC[C@H]1O[C@@H](O[C@H]2[C@@H](O[C@H]3O[C@H](CO)[C@@H](O)[C@H](O)[C@H]3O[C@@H]3O[C@H](CO)[C@@H](O)[C@H](O)[C@H]3O)O[C@H](COC(=O)/C(C)=C/C)[C@@H](O)[C@@H]2O)[C@H](O)[C@@H](O)[C@@H]1O | – | – | 3.78% [at 11.6 µM] (inactive)
10 | C=C1CC[C@@]2(OC1)O[C@H]1CC3C4CC=C5C[C@@H](O[C@@H]6O[C@@H](C)[C@H](O)[C@@H](O)[C@H]6O)C[C@@H](O[C@@H]6O[C@H](C)[C@H](O)[C@H](O)[C@H]6O[C@@H]6O[C@@H](C)[C@H](O)[C@@H](O)[C@H]6O)[C@]5(C)C4CC[C@]3(C)[C@H]1[C@@H]2C (some centres undefined) | – | inactive [at 11.6 µM] | –
11 | C=C1CC[C@@]2(OC1)O[C@H]1CC3[C@@H]4CC=C5C[C@@H](O)C[C@@H](O[C@@H]6OC[C@H](O)[C@H](O)[C@H]6O[C@@H]6O[C@@H](C)[C@H](O)[C@@H](O)[C@H]6O)[C@]5(C)C4CC[C@]3(C)[C@H]1[C@@H]2C (some centres undefined) | inactive | – | –
12 | COC(=O)C[C@@H]1C(C(=O)O)=CO[C@@H](O[C@@H]2O[C@H](CO)[C@@H](O)[C@H](O)[C@H]2O)/C1=C\COC(=O)/C=C/c1ccc(O)c(OC)c1 | inactive | – | –
13 | CC1CCC2(C)CCC3(C)C(=CCC4C5(C)CCC(O)C(C)(C(=O)O)C5CCC43C)C2C1C (centres undefined) | inactive | – | –
14 | COc1c2c(c(C)c3c1C(=O)OC3)OC1(C)CC(O)C34OC(O)(CCC3(C)C1C2)OC4(C)C (centres undefined) | inactive | – | –
15 | C/C(=C\CCC(C)CCO)C(=O)OC[C@H]1O[C@@H](O[C@@H]2OC=C(C(=O)O)[C@H]3CC[C@](C)(O)[C@@H]23)C(O)[C@@H](O)C1O (some centres undefined) | inactive | – | –
16 | CCN(CCN(C)C)C(=O)CNCc1cc(C(N)=O)ccn1 | inactive | – | –
17 | C=C(COC(=O)CC(C)C)C1Cc2cc(C(C)=O)ccc2O1 (centres undefined) | inactive | – | –
18 | CNc1nc(Cc2ccccc2)nc2c1CCNC[C@@H]2C | inactive | – | –
19 | CCC(C)/C=C(C)/C=C/C(=O)C1CCC(O)C(C)(O)C1=O (centres undefined) | inactive | – | –
20 | C=C(COC(=O)C(C)C)C1Oc2cc(C(C)=O)ccc2C1OC(=O)C(C)C (centres undefined) | inactive | – | –

Row | Compound | Potency | outcome | activity change, negative = inhibition
21 | CC1(C)CC[C@]2(C(=O)O[C@@H]3O[C@H](CO)[C@@H](O)[C@H](O)[C@H]3O)[C@H](O)C[C@]3(C)C(=CCC4[C@@]5(C)CC[C@H](O[C@@H]6OC[C@@H](O)[C@H](O)[C@H]6O)[C@@](C)(C(=O)O)C5CC[C@]43C)[C@@H]2C1 (some centres undefined) | inactive | – | –
22 | CC(C)(O)C(O)C(=O)OCc1ccc(O[C@@H]2O[C@H](CO)[C@@H](O)[C@H](O)[C@H]2O)cc1 (some centres undefined) | inactive | – | –
23 | C/C=C(/C)C(=O)O[C@@H]1C[C@@H](OC(=O)/C(C)=C\C)[C@@]2(C)C3C(=O)C=C(C)C2C3C1(C)C | inactive | – | –
24 | C=C(C)[C@@H]1CC[C@]2(C)CC[C@]3(C)C(CCC4[C@@]5(C)CC[C@H](O)C(C)(C)C5CC[C@]43C)C12 (some centres undefined) | inactive | – | –
25 | CC(=O)O[C@@H]1C(=O)C(C)=C(CCC(C)CC(=O)O)[C@@]2(C)CCCC(C)(C)C12 (some centres undefined) | inactive | – | –
26 | C/C=C/C=C/C(=O)OC1CC/C=C/C(O)C(O)C(CCC)OC1=O (centres undefined) | inactive | – | –
27 | C=C1C(O)CC2C(C(=O)O)=COC(OC3OC(CO)C(O)C(O)C3OC(=O)/C=C\c3ccc(O)cc3)C12 (centres undefined) | inactive | – | –
28 | CC(C)c1c(NC(=O)Nc2ccc(Cl)cc2)c(=O)n(-c2ccccc2)n1C | inactive | – | –
29 | CC(C)(C)NS(=O)(=O)c1ccc(-c2ccc3[nH]nc(N)c3c2)cc1 | inactive | – | –
30 | COc1cc2c(cc1O)C(c1ccc(O)cc1)C(C)C(C)C2 (centres undefined) | inactive | – | –
31 | CCNC(=O)OC1CCN(c2nncc3cc(OC)c(OC)cc23)CC1 | inactive | – | –
32 | CC(=O)OC1CC2(C)C(CCC(C)C23Cc2c(O)cc4c(c2O3)CNC4=O)C(C)(C)C1O (centres undefined) | inactive | – | –
33 | CC1=C(CCC(C)O[C@@H]2O[C@H](CO)[C@@H](O)[C@H](O)[C@H]2O)C(C)(C)CC(O)C1 (some centres undefined) | inactive | – | –
34 | C=C1C(OC(C)=O)C(=O)C2C(C)(C)C(O)CCC2(C)C1CC(OC(C)=O)/C(C)=C/COC(C)=O (centres undefined) | inactive | – | –
35 | C=C1[C@H]2CCC3[C@]4(C)CCC[C@@](C)(C(=O)O)C4CC[C@]3(C2)[C@H]1OC(C)=O (some centres undefined) | inactive | – | –
36 | N#Cc1cc(-c2n[nH]c(-c3ccncc3)n2)ccn1 | inactive | – | –
37 | COC1CC(O[C@H]2CC[C@@]3(C)C(=CC[C@]4(O)C3[C@H](O)[C@@H](O)[C@]3(C)[C@@H]([C@H](C)O)CC[C@@]34O)C2)OC(C)C1OC1CC(OC)C(OC2CC(OC)C(OC3OC(C)C(OC4OC(CO)C(O)C(O)C4O)C(OC)C3O)C(C)O2)C(C)O1 (some centres undefined) | – | – | 1.06% [at 11.6 µM] (inactive)
38 | CC1=C2CC(C)(C)CC2C(O)C2=C(C1)C(=O)OC2O (centres undefined) | inactive | – | –
39 | C[C@@H]1[C@H]2[C@H](O[C@@H]3O[C@H](CO)[C@@H](O)[C@H](O)[C@H]3O)OC=C(C(=O)O)[C@H]2C[C@@H]1OC(=O)/C=C/c1ccc(O)cc1 | inactive | – | –
